Measurements as given in PubChem BioAssay (NCATS).
“And” between values parts separate entries of the source, which are not always exact repeats. Equal values may be shown once. Records with an inconclusive call do not appear. Unmarked numbers belong to inactive results. The source made the active and inactive calls. Calls follow the shape of the dose curve; as a rule, active = well fitted cell-killing curve with a large enough effect; inconclusive = small, poorly fitted or top-dose-only effect, or effect the other way; inactive = no such curve, though single readings can be large or run the other way.

Assay: Viability qHTS for spleen associated tyrosine kinase inhibitor (SYKi) naive MV4-11 cells (AID 1963823); also: nearly all actives have a fitted effect of over 40% in size
Conditions: MV4-11 AML viability, CellTiter-Glo luminescence, 72 h; series mostly up to 45 µM; viability (% of control): at the top concentration
Text: Department of Medicine, Hematology/Oncology
University Hospital Frankfurt, Germany.
Trials have shown promising clinical activity of the selective SYK inhibitor entospletinib in patients with high expressing HOXA9/MEIS1 acute leukemias. As the development of resistance mechanisms is a common problem in the use of targeted drugs, we performed a chemical library screen to identify drug sensitivities in SYK inhibitor resistant AML cells. […] Glucocorticoids are potent immunosuppressants which work in part by inhibiting the transcription of cytokine genes.
Described herein is a viability screen to look for activity in the SYK inhibitor naive cell line against four NCATS compound libraries (MIPE 5.0, NPC, NPACT, and Kinase) totaling 11372 compounds. Active hits were reacquired for confirmation and further secondary assay testing.
SEQUENCE No. (e.g., 1, 2, 3, etc.); […] (e.g., Cells, Incubation, Reagent, etc.); VALUE; DESCRIPTION.
1; Media; 2uL; white, solid-bottom Corning assay plate.
2; Compounds; 23nL; Echo acoustic dispenser.
3; Cell; 5uL; 500 cells per well.
4: Incubation; 72hr; 37 C, 5% CO2, 95% humidity.
5; Reagent; 3uL; CellTiter-Glo reagent (Promega).
6; Incubation; 10min; room temperature.
7; Detection; Luminescence; ViewLux plate reader (PerkinElmer).
NOTES (numbers refer to Sequence numbers above
1. Quantitative high-throughput screening (qHTS) of small molecule compounds was conducted on naive SYKi MV4-11 cell line.
2. Twenty-three nanoliter of small molecule compounds were added to each assay plates using the Echo acoustic dispenser (Beckman Coulter).
3. Cells were seeded into the assay plates at a final density of 500 cells in 5uL of media per well using the Multi-drop Combi dispenser.
4. Plates were covered with stainless steel gasketed lids and incubated for 72 hours at standard cell culture conditions.
5. Viability was assessed by adding 3uL of CellTiter-Glo detection reagent (Promega).
6. Plates were covered with gasket lids and incubated for 10 minutes at room temperature.
7. Luminescence was measured on a ViewLux plate reader (PerkinElmer).
Potency is read from the fitted curve at half-maximal effect.

| SMILES | viability (% of control) | Potency |
| --- | --- | --- |
| CCOc1ccc(NC(C)=O)cc1 | 77.1% |  |
| O=C(NS(=O)(=O)c1ccc(Br)s1)c1ccc(Cl)cc1Cl |  | 7.31 µM (active) |
| COCCN(C)Cc1ccc2nc3sc(C(=O)N(C)C4CCCCC4)cn3c2c1 | 71.8% |  |
| O=C(O)CC(=O)OC[C@H]1O[C@@H](Oc2ccc3c(c2)OC[C@H]2c4cc5c(cc4O[C@@H]32)OCO5)[C@H](O)[C@@H](O)[C@@H]1O | 88.1% [at 17.3 µM] |  |
| C1CCN2C[C@@H]3C[C@@H](CN4CCCC[C@@H]34)[C@H]2C1 | 105% |  |
| Cc1ccc(NC(=O)c2ccc(CN3CCNCC3)cc2)cc1Nc1nccc(-c2cccnc2)n1 |  | 9.2 µM (active) and 16.6 µM (active) |
| CCN1CCCC1CN (stereo not given) | 116% |  |
| CN(C)CCn1cc(S(=O)(=O)c2cccc(F)c2)c2cccnc21 | 59.2% |  |
| CC[C@]12C=CCN3CC[C@@]4(c5cc([C@@]6(C(=O)OC)CC7C[C@@H](C(C)(F)F)CN(Cc8c6[nH]c6ccccc86)C7)c(OC)cc5N(C)[C@H]4[C@@](O)(C(=O)OC)[C@@H]1OC(C)=O)[C@@H]32 (stereo not given in full) |  | 0.0934 µM (active) |
| Cn1c(=O)n(-c2ccc(C(C)(C)C#N)cc2)c2c3cc(-c4cnc5ccccc5c4)ccc3ncc21 |  | 0.027 µM (active) |
| CCN(CC)CCN(Cc1ccc(-c2ccc(C(F)(F)F)cc2)cc1)C(=O)Cn1c(SCc2ccc(F)cc2)nc(=O)c2c1CCC2 |  | 2.91 µM (active) |
| COc1cccc2c1CCCC2CCCN1CCN(C2CCCCC2)CC1 (stereo not given) |  | 16.6 µM (active) |
| O=C(O)c1cc(O[C@@H]2O[C@H](CO)[C@@H](O)[C@H](O)[C@H]2O)ccc1O | 75% |  |
| CC(=O)OCC(=O)Nc1cc(C#N)cc(NC(=O)COC(C)=O)c1Cl | 65.1% |  |
| c1ccc2c(-c3cnn4cc(-c5ccc(OCCN6CCOCC6)cc5)cnc34)ccnc2c1 |  | 1.02 µM (active) |
| COc1ccc(-c2cc(C(O)C3CCCCN3)c3ccccc3n2)cc1 (stereo not given) |  | 0.525 µM (active) |
| C=C[C@H](/C=C\c1ccc(O)cc1)c1ccc(O)cc1 |  | 18.4 µM (active) |
| O=C(O)CCCc1c[nH]c2ccccc12 | 77.6% |  |
| Cc1[nH]c2ccccc2c1C1=C(NCCc2ccc(F)cc2)C(=O)N(C)C1=O |  | 16.4 µM (active) |
| Cc1noc(NS(=O)(=O)c2ccc(N)cc2)c1C | 102% |  |

| SMILES | viability (% of control) | Potency |
| --- | --- | --- |
| O=C1NC(Cc2ccc(O)cc2)C(=O)N2CCCC12 (stereo not given) | 59.9% |  |
| CC1=CC(=O)[C@]2(O[C@@H]3O[C@@H](C)[C@H](O)[C@@H](O)[C@H]3O)C=CO[C@@H](O[C@@H]3O[C@H](CO)[C@@H](O)[C@H](O)[C@H]3O)[C@H]12 | 73.2% [at 17.3 µM] |  |
| CC1(C)C2CCC(CO[C@@H]3O[C@H](CO[C@@H]4OC[C@](O)(CO)[C@H]4O)[C@@H](O)[C@H](O)[C@H]3O)C1C2 (stereo not given in full) | 83% [at 17.3 µM] |  |
| C=C1C[C@]23C[C@H]1CC[C@H]2[C@@]12CC[C@H](O)[C@@](C)(C(=O)O1)[C@H]2[C@@H]3C(=O)O | 86.6% |  |
| O=C(C1CC1)N1CC[C@@H](Cc2n[nH]c(=O)n2-c2ccc(-c3ccc4occc4c3)cc2)C1 | 49% [at 17.3 µM] |  |
| C#CC(=O)N(c1ccc(OC)cc1OC)C(C(=O)NCC(=O)OCC)c1cccs1 (stereo not given) |  | 0.116 µM (active) |
| CN(C)CCN(Cc1ccc(-c2ccc(CNCCc3ccccc3)cc2)cc1)C(=O)CCC1CCCC1 |  | 1.03 µM (active) |
| O=S1(=O)OC(c2ccc(O)cc2)(c2ccc(O)cc2)c2ccccc21 | 95.3% |  |
| Cc1cnc(-c2cnc(NCCNc3ccc(C#N)cn3)nc2-c2ccc(Cl)cc2Cl)[nH]1 |  | 14.6 µM (active) |
| CC(C)CC(=O)O[C@@H]1O[C@H](CO)[C@@H](O[C@H]2O[C@H](C)[C@@H](N[C@H]3C=C(CO)[C@@H](O[C@H]4O[C@H](CO)[C@@H](O[C@H]5O[C@H](CO)[C@@H](O[C@H]6O[C@H](CO)[C@@H](O)[C@H](O)[C@H]6O)[C@H](O)[C@H]5O)[C@H](O)[C@H]4O)[C@H](O)[C@H]3O)[C@H](O)[C@H]2O)[C@H](O)[C@H]1O | 82.5% [at 9.25 µM] |  |
| O=C(/C=C\c1ccc(O)cc1)N[C@@H](Cc1ccc(O)cc1)C(=O)O | 103% |  |
| C=C1[C@H](OC(=O)/C=C(\C)CC)C[C@@H](C(C)C)[C@@H]2[C@H]([C@@H](C)OC(C)=O)C(=O)C[C@@H]12 |  | 14.8 µM (active) |
| C=C[C@H]1[C@H](O[C@@H]2O[C@H](CO)[C@@H](O)[C@H](O)[C@H]2O)OC=C(C(=O)OC)[C@H]1C[C@@H]1c2cc(O)c(O)cc2CCN1C(C)=O | 80% [at 17.3 µM] |  |
| COC(=O)c1ccc2c(C(=Nc3ccc(N(C)C(=O)CN4CCN(C)CC4)cc3)c3ccccc3)c(O)[nH]c2c1 |  | 32.6 nM (active) and 37.2 nM (active) |
| CC(C)CC(=O)c1c(O)cc2c(c1O)C(CC(C)C)C1=C(O2)C(C)(C)C(=O)C(C)(C)C1=O (stereo not given) |  | 8.93 µM (active) |
| COC(=O)c1cc(Br)cnc1N1CCC(NC2CCCCC2)C(O)C1 (stereo not given) | 62.8% |  |
| CN=C(NC#N)NCCSCc1csc(N=C(N)N)n1 | 90.8% |  |
| CC(C)c1ccc(NC(=O)c2cccs2)c(-c2nc3ccccc3[nH]c2=O)c1 |  | 8.2 µM (active) |
| O=C(NCC(O)CO)c1ccncc1Nc1ccc(I)cc1F (stereo not given) |  | 0.366 µM (active) |
| CC(=O)O[C@@H]1[C@H](O[C@@H]2O[C@H](CO)[C@@H](O)[C@H](O)[C@H]2O)[C@@H](O[C@@H]2O[C@@H](C)[C@H](O)[C@@H](O[C@@H]3O[C@H](CO)[C@@H](O)[C@H](O)[C@H]3O)[C@H]2O)[C@H](OC(=O)C23CCC4(C)C(=CCC5C6(C)CC(O)C(O[C@@H]7O[C@H](C(=O)O)[C@@H](O)[C@H](O)[C@H]7O)C(C)(C(=O)O)C6CCC54C)C2CC(C)(C)CC3O)O[C@@H]1C (stereo not given in full) | 92% [at 9.25 µM] |  |
